Some test systems named below: MOLT-4 leukemia; SR leukemia; OVCAR-8 ovarian; OVCAR-5 ovarian; OVCAR-4 ovarian; SK-OV-3 ovarian; IGROV1 ovarian; OVCAR-3 ovarian; HS 578T breast; NCI/ADR-RES ovarian; T-47D breast; BT-549 breast; MDA-MB-435 melanoma; SW-620 colon; MCF7 breast; HCT-116 colon; HCC-2998 colon; KM12 colon; RPMI-8226 leukemia.
What all share (test): NCI-60 one-dose screen, 48 h (100 = growth as untreated, 0 = no growth, -100 = all killed)
What all share (conditions): 10 µM unless noted

About 83,000 compounds went through this panel and 20% of them were active in at least one assay; those are over-represented in the sample as a whole.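 Activity criterion: percent growth below 10, measured after cells in 96-well plates were exposed to a single compound concentration for 48 hours.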 A number with no mark means an inactive call. Active and inactive are the calls of the source.

`CCCC(C)SP(=S)(SC(C)CCC)SC(C)CCC` (centres undefined): the growth in the assay with MOLT-4 leukemia is 110%; in the assay with SR leukemia, 110%; in the assay with OVCAR-8 ovarian it was 107%; in the assay with OVCAR-5 ovarian it was 112%; with OVCAR-4 ovarian it was 110%; in the assay with SK-OV-3 ovarian, 108%. The growth with IGROV1 ovarian was 109%; in the assay on OVCAR-3 ovarian, 98.5%; in the assay with HS 578T breast, 108%; in the assay with NCI/ADR-RES ovarian it was 99.9%; in the assay with T-47D breast, 100%; in the assay on BT-549 breast, 99.8%. The growth in the assay with MDA-MB-435 melanoma was 97.3%; with SW-620 colon, 91.7%; in the assay with MCF7 breast, 95.1%; in the assay with HCT-116 colon, 101%; with HCC-2998 colon, 91.5%; in the assay on KM12 colon it was 97.3%.

For the molecule `CC1(C)N(Nc2ccccc2)C(=O)C2CCCN21` (centres undefined), the growth in the assay with MOLT-4 leukemia was 15.1%; in the assay with SR leukemia it was 14.2%; with OVCAR-8 ovarian, 87%; in the assay with OVCAR-5 ovarian, 75.1%; in the assay with OVCAR-4 ovarian, 70.8%; in the assay on SK-OV-3 ovarian it was 85.1%. Moreover, the growth in the assay with IGROV1 ovarian was 72.7%; in the assay with OVCAR-3 ovarian, 0.57% (active); in the assay on HS 578T breast, 85.9%; in the assay with NCI/ADR-RES ovarian it was 85.9%; in the assay with T-47D breast, 56.8%; in the assay on BT-549 breast, 13.6%. The growth is 12.5% with MDA-MB-435 melanoma; 62.5% in the assay with SW-620 colon; 80.1% with MCF7 breast; 12.1% in the assay with HCT-116 colon; 88.1% with HCC-2998 colon; 15.7% in the assay with KM12 colon.

For the molecule `CC(=O)C(N)Cc1ccccc1` (centres undefined), the growth in the assay on MOLT-4 leukemia was 101%; with SR leukemia, 93.7%; in the assay on RPMI-8226 leukemia, 79.6%; in the assay on OVCAR-8 ovarian, 91.8%; with OVCAR-4 ovarian, 99.1%; in the assay with SK-OV-3 ovarian it was 83.1%. For the same molecule, the growth is 107% in the assay on IGROV1 ovarian; 114% in the assay on OVCAR-3 ovarian; 99.4% in the assay on NCI/ADR-RES ovarian; 78.3% in the assay on T-47D breast; 96% in the assay with BT-549 breast; 102% in the assay with MDA-MB-435 melanoma. Moreover, the growth with MCF7 breast is 93.6%; in the assay on HCT-116 colon, 86.3%; in the assay with HCC-2998 colon it was 96.3%; in the assay with KM12 colon, 106%.

`CC1(C)N=C(N)N=C(N)N1c1ccc(CCC(=O)Nc2ccc(S(=O)(=O)F)cc2)cc1`: the growth with MOLT-4 leukemia is 26.1%; in the assay with SR leukemia, 15.7%; with OVCAR-8 ovarian it was 36.7%; in the assay on OVCAR-5 ovarian it was 34%; in the assay on OVCAR-4 ovarian it was 92.8%; with SK-OV-3 ovarian, 67.8%. The growth was 25.8% in the assay with IGROV1 ovarian; 96.7% with OVCAR-3 ovarian; 82% in the assay on HS 578T breast; 117% in the assay with NCI/ADR-RES ovarian; 88.9% in the assay on T-47D breast; 58.7% in the assay on BT-549 breast. For the same molecule, the growth in the assay with MDA-MB-435 melanoma is 20.8%; with SW-620 colon, 25.8%; in the assay on HCT-116 colon it was 12.3%; with HCC-2998 colon it was 42.3%; with KM12 colon, 13.3%.

For the molecule `C/C(=C\c1ccn(-c2ccc(N)cc2F)n1)[C@@H]1C[C@@H]2O[C@]2(C)CCC[C@H](C)[C@H](O)[C@@H](C)C(=O)C(C)(C)[C@@H](O)CC(=O)O1`, the growth with MOLT-4 leukemia is 10.6%; with SR leukemia it was 13.8%; in the assay with OVCAR-8 ovarian, 18.7%; with OVCAR-5 ovarian it was 23.5%; in the assay on OVCAR-4 ovarian, 61.1%; with SK-OV-3 ovarian it was 33.9%. Also, the growth is 34.8% with IGROV1 ovarian; -4.43% (active) in the assay with OVCAR-3 ovarian; -1.48% (active) in the assay with HS 578T breast; -11.9% (active) in the assay with NCI/ADR-RES ovarian; 35.5% with T-47D breast; 19.7% in the assay with BT-549 breast. For the same molecule, the growth in the assay on MDA-MB-435 melanoma is -30% (active); with SW-620 colon, 35.1%; in the assay with MCF7 breast, 16.7%; in the assay with HCT-116 colon, 12.2%; in the assay on HCC-2998 colon, -15% (active); in the assay with KM12 colon, 10.2%.

For the molecule `CCCC[C@H]1C(=O)O[C@H](C)[C@H](NC(=O)c2cccc(NC=O)c2O)C(=O)O[C@@H](C)[C@@H]1OC(=O)CC(C)C`, the growth in the assay on MOLT-4 leukemia is 31.1%; in the assay on SR leukemia it was 49.4%; with RPMI-8226 leukemia, 18.2%; in the assay on OVCAR-4 ovarian, 40.9%; in the assay with SK-OV-3 ovarian, 68%; in the assay with IGROV1 ovarian, 55.6%. The growth is 43.4% in the assay on OVCAR-3 ovarian; -18.5% (active) with HS 578T breast; 1.1% (active) with NCI/ADR-RES ovarian; 27.9% in the assay on T-47D breast; 140% with BT-549 breast; 39% with MDA-MB-435 melanoma. Besides, the growth with SW-620 colon is 59%; in the assay on MCF7 breast, 38.3%; in the assay with HCT-116 colon, 20.8%; in the assay on HCC-2998 colon, 56.6%; in the assay with KM12 colon it was 41.9%.

Consider `Nc1ccc(S(=O)(=O)F)cc1`, for which the growth in the assay with MOLT-4 leukemia is 93.3%; in the assay on SR leukemia, 84.7%; with RPMI-8226 leukemia, 98.9%; in the assay with OVCAR-8 ovarian, 107%; in the assay on OVCAR-4 ovarian, 130%; with SK-OV-3 ovarian, 105%. The growth with IGROV1 ovarian was 105%; in the assay on OVCAR-3 ovarian, 111%; with NCI/ADR-RES ovarian, 107%; with T-47D breast it was 96.4%; with BT-549 breast, 104%; in the assay with MDA-MB-435 melanoma, 102%. Further, the growth with SW-620 colon was 105%; with MCF7 breast it was 106%; with HCT-116 colon, 100%; with HCC-2998 colon it was 103%; in the assay on KM12 colon it was 100%.

In the case of `CCOP(=O)(NC)OCC`, the growth in the assay with MOLT-4 leukemia was 127%; with SR leukemia, 71.3%; in the assay on OVCAR-8 ovarian it was 115%; in the assay with OVCAR-5 ovarian it was 91.5%; in the assay on OVCAR-4 ovarian it was 105%; in the assay on SK-OV-3 ovarian, 104%. Further, the growth in the assay on IGROV1 ovarian was 105%; in the assay with OVCAR-3 ovarian it was 99.5%; in the assay with HS 578T breast, 98.4%; in the assay with NCI/ADR-RES ovarian it was 102%; in the assay on T-47D breast, 102%; in the assay on BT-549 breast, 112%. Also, the growth with MDA-MB-435 melanoma is 132%; in the assay with SW-620 colon it was 108%; in the assay with HCT-116 colon it was 92.1%; in the assay with HCC-2998 colon, 112%; in the assay on KM12 colon, 106%.

For the molecule `COC1C(O)CC(OC2CC(Oc3cc4cc5c(c(O)c4c(O)c3C)C(=O)[C@@H](OC3CC(OC4CC(OC6CC(C)(O)C(OC(C)=O)C(C)O6)C(O)C(C)O4)C(O)C(C)O3)[C@H]([C@H](OC)C(=O)[C@@H](O)[C@@H](C)O)C5)OC(C)C2OC(C)=O)OC1C` (some centres undefined), the growth was 1.77% (active) in the assay with MOLT-4 leukemia; 1.63% (active) in the assay with SR leukemia; -30.8% (active) in the assay with RPMI-8226 leukemia; -67% (active) in the assay on OVCAR-5 ovarian; 4.26% (active) in the assay on OVCAR-4 ovarian; 12.2% in the assay on SK-OV-3 ovarian. In addition, the growth in the assay on IGROV1 ovarian is -23.8% (active); in the assay with OVCAR-3 ovarian, -9.73% (active); with NCI/ADR-RES ovarian, -33.9% (active); in the assay with T-47D breast, -7.93% (active); with BT-549 breast, -68.3% (active); in the assay on MDA-MB-435 melanoma, -100% (active). The growth in the assay on SW-620 colon is -16.1% (active); in the assay with MCF7 breast, -18.4% (active); with HCT-116 colon, 0.84% (active); in the assay on KM12 colon, -34.6% (active).
